Tests used:
Assay in all cases: PBM binding z-score (relative to random genomic background probes); higher = stronger binding; sequences stand for … in GC…GCGATTGACAGCGTAGAATGAAGG
[1] = tested on: PPARg:RXRa DBDmut IVT, anti-RXR (DBD mutation: RXRa K156A/R161A, NR concentration 270 nM, RXRa partner concentration 90 nM)
Summary of the method: (§1)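 For binding z-scores, the reference was random background probes on custom Agilent 4×180K protein-binding microarrays. These arrays were incubated 1 h with ligand-free nuclear receptor dimers in PBS pH 7.4, 2% milk, 0.02% Triton X-100, 1 mM DTT, 0.2 mg/mL BSA and 0.4 mg/ml salmon testes DNA. Fluorescence was scanned after antibody detection of each partner (one per run) and regression-normalized.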

[2] = tested on: PPARg:RXRa IVT, anti-PPARg (NR concentration 270 nM, RXRa partner concentration 90 nM)
Summary of the method: as §1

[3] = tested on: PPARg DBDmut:RXRa IVT, anti-PPARg (DBD mutation: PPARg1 K132A/R137A, NR concentration 270 nM, RXRa partner concentration 90 nM)
Summary of the method: as §1

[4] = tested on: PPARg DBDmut IVT, anti-PPARg (DBD mutation: PPARg1 K132A/R137A, NR concentration 270 nM)
Summary of the method: as §1

[5] = tested on: PPARg homodimer (NR concentration 180 nM)
Summary of the method: as §1

[6] = tested on: PXR:RXRa (NR concentration 270 nM, RXRa partner concentration 90 nM)
Summary of the method: as §1

[7] = tested on: PXR homodimer (NR concentration 270 nM)
Summary of the method: as §1

[8] = tested on: RARa:RXR (NR concentration 270 nM, RXRa partner concentration 90 nM)
Summary of the method: as §1

[9] = tested on: RARa homodimer (NR concentration 270 nM)
Summary of the method: as §1

[10] = tested on: RARb:RXRa (NR concentration 270 nM, RXRa partner concentration 90 nM)
Summary of the method: as §1

[11] = tested on: RARb homodimer (NR concentration 270 nM)
Summary of the method: as §1

[12] = tested on: RARg:RXRa (NR concentration 270 nM, RXRa partner concentration 90 nM)
Summary of the method: as §1

[13] = tested on: RARg homodimer (NR concentration 270 nM)
Summary of the method: as §1

[14] = tested on: RXRa DBDmut IVT, anti-RXR (DBD mutation: RXRa K156A/R161A, NR concentration 90 nM)
Summary of the method: as §1

[15] = tested on: RXRa homodimer (NR concentration 180 nM)
Summary of the method: as §1

[16] = tested on: THRa:RXRa (NR concentration 90 nM, RXRa partner concentration 90 nM)
Summary of the method: as §1

[17] = tested on: THRa homodimer (NR concentration 90 nM)
Summary of the method: as §1

[18] = tested on: VDR homodimer (NR concentration 270 nM)
Summary of the method: as §1

| Sequence | PBM binding z-score [1] | PBM binding z-score [2] | PBM binding z-score [3] | PBM binding z-score [4] | PBM binding z-score [5] | PBM binding z-score [6] | PBM binding z-score [7] | PBM binding z-score [8] | PBM binding z-score [9] | PBM binding z-score [10] | PBM binding z-score [11] | PBM binding z-score [12] | PBM binding z-score [13] | PBM binding z-score [14] | PBM binding z-score [15] | PBM binding z-score [16] | PBM binding z-score [17] | PBM binding z-score [18] |
| --- | --- | --- | --- | --- | --- | --- | --- | --- | --- | --- | --- | --- | --- | --- | --- | --- | --- | --- |
| CGTCCATGGTCAGCAGGTCAGTGAAAGCGACGTG | 0.0989 | 0.518 | -0.843 | -0.979 | -0.43 | 0.159 | -0.486 | 0.728 | -0.616 | 2.28 | 2.46 | 1.81 | 2.05 | -0.144 | 0.937 | 0.887 | -0.0849 | -0.456 |
| CGAACTAGGTCATTGACAGGACAGCGAATAGTAA | 7.7 | 7.96 | 1.01 | 0.969 | 1.57 | 1.35 | 0.255 | 2.1 | 0.179 | 3.61 | 2.86 | 4.65 | 4.4 | 2.19 | 2.44 | 2.9 | 0.784 | 1.31 |
| AGAATGAGGTTTAGATCAGGGAAACAGAATACAT | -0.558 | -0.176 | 0.757 | 0.896 | -0.0172 | -0.27 | -0.0808 | -0.0668 | 0.721 | -0.105 | -0.22 | -0.0854 | 0.196 | -0.146 | -0.129 | 0.678 | -0.242 | 0.0888 |
| CCTACTGGGCCATTCAGAGGTCAGTGATCATATG | 4.58 | 3.89 | -0.582 | -0.353 | 2.08 | 2.28 | 0.543 | 2.64 | 0.443 | 2.77 | 3.78 | 4 | 2.75 | 0.291 | 2.29 | 2.18 | 0.651 | 1.13 |
| GTACCAAGGTGAATGGGTCGTTGATGAGTAGGCG | 1.52 | 2.44 | 0.0637 | -0.57 | 1.22 | 0.325 | 0.284 | 0.784 | 0.00879 | 1.64 | 1.33 | 1.28 | 0.93 | -0.402 | 1.08 | 1.74 | 0.777 | 0.187 |
| ATCTCTAGGTAAAGATAGTTTAGTGAATGCAAAT | 1.81 | 2.04 | 1.07 | 0.379 | 0.699 | 0.277 | 0.329 | -0.0138 | 0.933 | 0.0107 | 0.204 | 0.354 | 0.533 | -0.0109 | 0.0812 | 0.487 | 0.117 | 0.358 |
| ACAGACAGGTGAAGAAGGTAACTCAGGCTATCAT | 0.468 | 0.733 | 0.175 | 0.429 | 0.495 | 0.0318 | 0.0524 | 0.274 | 0.349 | 0.709 | 0.685 | 0.696 | 0.885 | -0.215 | 0.527 | 1.32 | 0.0297 | -0.131 |
| AGAATGAGGTTATTAAGATAAGGGAATTGCGGTC | 2.05 | 2.31 | 1.03 | 0.188 | 0.58 | 0.886 | 0.278 | 1.24 | 0.541 | 1.23 | 0.848 | 1.41 | 0.946 | 1.84 | 1.8 | 1.95 | 0.273 | 0.849 |
| ATATGTAGGGTAGCTGGGGTCATTCAGACTAGGC | 5.27 | 5.46 | 1.65 | 3.4 | 2.54 | 6.03 | 3.77 | 5.97 | 0.388 | 2.87 | 3.6 | 3.62 | 2.23 | 1.78 | 5.16 | 4.74 | 3.57 | 4.92 |
| CAAACTAGGTCACAGAGATCAAAGTCCGTGCGTA | 8.62 | 9.06 | 1.86 | 1 | 2.16 | 2.28 | 0.448 | 2.78 | 0.89 | 4.03 | 3.1 | 4.52 | 4.87 | 1.59 | 3.84 | 3.28 | 1.27 | 0.964 |
| AGAAGGAGGTTATTAAGATCAGGGAATTGCGGTC | 2 | 1.6 | 0.512 | -0.349 | 1.37 | 1.2 | 1.24 | 0.985 | 1.65 | 1.26 | 1.32 | 0.881 | 0.837 | 0.39 | 1.36 | 1.18 | 0.884 | 1.23 |
| CTCGAAAGGTCGGTTGAGGTGAGCATACGGATAA | -0.122 | 1.01 | -0.332 | -0.0105 | 0.799 | 2.9 | -0.0982 | 2.5 | 0.0392 | 3.09 | 2.57 | 3.04 | 2.99 | 0.598 | 2.33 | 5.04 | 1.56 | 0.64 |
| TAAATGAGGTTAAAGATCAGGGAACGTGGCGTCG | 3.59 | 4.36 | 2.17 | 2.54 | 1.72 | 2.36 | 0.486 | 3.21 | 1.03 | 2.29 | 1.22 | 2.58 | 1.64 | 1.2 | 4.01 | 3.09 | 0.733 | 1.12 |
| GCAGACAGGTGAAACGCAGGTAACTGAGGGTGGC | 0.757 | 0.578 | 0.338 | -0.375 | -0.52 | -0.257 | -0.434 | 0.257 | -0.289 | 0.65 | 0.0628 | 0.86 | 0.142 | -0.51 | 0.568 | 1.06 | -0.377 | -0.727 |
| ATATGTTGGTTAGCTGGGGTCATTCAGACTAGGC | 0.909 | 1.74 | 0.767 | 1.26 | 2.8 | 5.64 | 3.66 | 5.26 | 1.53 | 2.72 | 3.55 | 3.66 | 2.3 | 1.91 | 4.97 | 4.21 | 3.57 | 5.32 |

Reference: the supplement of paper PMC6555819
